Test results from PubChem BioAssay (Tox21).
Inconclusive results are not listed. Activity calls are given as the source filed them. Unless noted, the call rests on the fitted dose curve; in most records, active means well fitted curve in the direction sought with a large enough effect in the repeat runs; inconclusive means weak or mixed curves; inactive means no such curve, though single readings can be large; an effect the other way counts as inactive or inconclusive.

Assays:
[1] = A CellTox Green Cytotoxicity Assay to monitor cytotoxicity in HepG2 cells - 0 hour (AID 1224882); further: nearly all actives have a fitted effect of over 35% in size
Procedure, shortened: (§1)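 Continuous culture of HepG2 cells with a membrane-impermeant DNA dye; rising fluorescence marks dead cells. Compound exposure lasted up to 40 h at 37 C, with reads every 8 h from 0 h.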

[2] = A CellTox Green Cytotoxicity Assay to monitor cytotoxicity in HepG2 cells - 32 hour (AID 1224883); further: nearly all actives have a fitted effect of over 50% in size
Procedure, shortened: as §1

[3] = A CellTox Green Cytotoxicity Assay to monitor cytotoxicity in HEK293 cells - 8 hour (AID 1224884); further: nearly all actives have a fitted effect of over 35% in size
Procedure, shortened: (§2)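 Each value comes from one timepoint of a single continuous run in which HEK293 cells with CellTox Green were exposed to compound for up to 40 h at 37 C, dye fluorescence rising with cell death.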

[4] = qHTS RealTime-Glo MT Cell Viability Assay in HepG2 cells - 16 hour (AID 1224885); further: nearly all actives have a fitted effect of over 50% in size
Procedure, shortened: (§3)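 Luminescence read-out: viable HepG2 cells reduce a prosubstrate to a NanoLuc substrate, giving a signal proportional to live cell number. Reads taken at 0, 8, 16, 24, 32 and 40 h of compound exposure at 37 C.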

[5] = qHTS RealTime-Glo MT Cell Viability Assay in HEK293 cells - 24 hour (AID 1224886); further: top concentration of the series differs between compounds; nearly all actives have a fitted effect of over 50% in size
Procedure, shortened: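 Nonlytic real-time viability readout: viable cells convert prosubstrate to NanoLuc substrate, giving luminescence proportional to live cell number. HEK293, 600 cells/well, compound added after 5 h, continuous culture at 37 C.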

[6] = qHTS RealTime-Glo MT Cell Viability Assay in HEK293 cells - 8 hour (AID 1224887); further: top concentration of the series differs between compounds; nearly all actives have a fitted effect of over 50% in size
Procedure, shortened: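 qHTS format; HEK293 cells with NanoLuc/prosubstrate reagent, 37 C/5% CO2 for 5 h pre-dosing; compounds 23 nL in DMSO; luminescence at each time point reflects viable cells.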

[7] = A CellTox Green Cytotoxicity Assay to monitor cytotoxicity in HEK293 cells - 16 hour (AID 1224888); further: nearly all actives have a fitted effect of over 35% in size
Procedure, shortened: as §2

[8] = qHTS RealTime-Glo MT Cell Viability Assay in HepG2 cells - 0 hour (AID 1224889); further: nearly all actives have a fitted effect of over 50% in size
Procedure, shortened: as §3

[9] = A CellTox Green Cytotoxicity Assay to monitor cytotoxicity in HepG2 cells - 8 hour (AID 1224890); further: nearly all actives have a fitted effect of over 45% in size
Procedure, shortened: as §1

[10] = qHTS assay to identify small molecule antagonists of the estrogen receptor alpha (ER-alpha) signaling pathway using the BG1 cell line in the presence of 0.1 nM 17-beta-estradiol - cell viability counter screen (AID 1259241); further: nearly all actives have a fitted effect of over 40% in size
Procedure, shortened: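 Cytotoxicity counter-screen: live-cell protease activity measured by fluorescence (30 min reagent step) in the same wells. Cells were VM7Luc4E2 with endogenous ER-alpha and ERE-driven luciferase, treated 22 hr at 37C alongside 0.1 nM 17beta-estradiol final.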

[11] = qHTS assay to identify small molecule antagonists of the androgen receptor (AR) signaling pathway using the MDA cell line in the presence of 0.5 nM R1881 - cell viability counter screen (AID 1259242); further: nearly all actives have a fitted effect of over 45% in size
Procedure, shortened: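 Fluorescence from CellTiter-Fluor, which reports protease activity of live cells, was read 30 min after reagent addition to MDA-kb2 cells that had been incubated 16 hr with compound and 0.5 nM R1881.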

[12] = molecular target: Estrogen receptor (Homo sapiens) (UniProt P03372); assay: qHTS assay to identify small molecule antagonists of the estrogen receptor alpha (ER-alpha) signaling pathway using the BG1 cell line in the presence of 0.1 nM 17-beta-estradiol (AID 1259244); further: nearly all actives have a fitted effect of over 50% in size
Procedure, shortened: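 Quantitative high-throughput screen in VM7Luc4E2 cells: compound plus 0.1 nM E2 (final), 22 h, 37C, 5% CO2; ONE-Glo added, 30 min room temperature, luminescence measured.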

[13] = qHTS assay to identify small molecule phospholipidosis (PLD) inducers (AID 1259344; active means well fitted curve in the direction sought with a large enough effect; an effect the other way counts as inactive or inconclusive)
Procedure, shortened: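 Fluorescent phospholipid staining (LipidTOX Red) measured by automated microscopy in fixed HepG2 cells after 24 h treatment; nuclei counterstained with Hoechst 33342; amiodarone as reference inducer.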

[14] = qHTS assay to identify small molecule HDAC inhibitors (AID 1259364); further: top concentration of the series differs between compounds; nearly all actives have a fitted effect of over 45% in size
Procedure, shortened: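 Endogenous HDAC class I/II activity was measured in wild-type HCT-116 cells by HDAC-Glo luminescence after 2 h compound treatment.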

[15] = qHTS assay to identify small molecule HDAC inhibitors - cell viability counter screen (AID 1259365)
Procedure, shortened: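 CellTiter-Glo luminescence (30 min, room temperature) reported viability after a 2 h compound exposure at 37 C. Cells: wild-type HCT-116, 1,500 per well, seeded the night before.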

[16] = qHTS assay to identify small molecule agonists of the sonic hedgehog signaling (Shh) pathway - cell viability counter screen (AID 1259366); further: nearly all actives have a fitted effect of over 50% in size
Procedure, shortened: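 Cytotoxicity counter screen: CellTiter-Fluor reagent added after 23 h compound exposure, then 1 h at 37C and fluorescence read. Cells were 3T3 Gli1-Luc, seeded 2,000 per well and dosed 4 h post-plating.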

[17] = qHTS assay to identify small molecule antagonists of the sonic hedgehog signaling (Shh) pathway - cell viability counter screen (AID 1259367); further: nearly all actives have a fitted effect of over 55% in size
Procedure, shortened: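 Using CellTiter-Fluor, viability of Gli1-Luc reporter 3T3 cells is read by fluorescence in the wells used for the Shh luciferase assay. Treatment lasts 23 hr with conditioned medium, then reagent 1 hr at 37C.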

[18] = qHTS assay to identify small molecule agonists of the sonic hedgehog signaling (Shh) pathway (AID 1259368; calls by dose curve;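 further: NIH/3T3-derived 3T3Gli1-Luc cells carrying a stable Gli1-driven firefly luciferase reporter; series mostly up to about 92 µM; nearly all actives have a fitted effect of over 15% in size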)
Procedure, shortened: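 Luminescent signal was taken as a measure of Gli1-controlled luciferase expression in stably transfected NIH/3T3-derived cells that had been treated for 24 hr with compounds delivered in DMSO.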

[19] = qHTS assay to identify small molecule antagonists of the sonic hedgehog signaling (Shh) pathway (AID 1259369; calls by dose curve; further: nearly all actives have a fitted effect of over 45% in size)
Procedure, shortened: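 Screening used 3T3Gli1-Luc cells at 2,000 per well, compounds delivered in DMSO, and conditioned medium as agonist stimulus; plates incubated 24hr at 37 C and 5% CO2 before a 30min luciferase step.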

[20] = molecular target: Androgen receptor (Homo sapiens) (UniProt P10275); assay: qHTS assay to identify small molecule antagonists of the androgen receptor (AR) signaling pathway using the MDA cell line in the presence of 0.5 nM R1881 (AID 1259243); further: nearly all actives have a fitted effect of over 50% in size
Procedure, shortened: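 Inhibition of R1881 (0.5 nM final) induced reporter signal was measured in human MDA-kb2 cells; note the MMTV promoter also responds to GR. Exposure lasted 16 hr at 37C.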
On the % scale 0 is the no-effect control and ±100 the full control effect.

Chain of Estrogen receptor (Homo sapiens) (P03372 whole entry, looked up): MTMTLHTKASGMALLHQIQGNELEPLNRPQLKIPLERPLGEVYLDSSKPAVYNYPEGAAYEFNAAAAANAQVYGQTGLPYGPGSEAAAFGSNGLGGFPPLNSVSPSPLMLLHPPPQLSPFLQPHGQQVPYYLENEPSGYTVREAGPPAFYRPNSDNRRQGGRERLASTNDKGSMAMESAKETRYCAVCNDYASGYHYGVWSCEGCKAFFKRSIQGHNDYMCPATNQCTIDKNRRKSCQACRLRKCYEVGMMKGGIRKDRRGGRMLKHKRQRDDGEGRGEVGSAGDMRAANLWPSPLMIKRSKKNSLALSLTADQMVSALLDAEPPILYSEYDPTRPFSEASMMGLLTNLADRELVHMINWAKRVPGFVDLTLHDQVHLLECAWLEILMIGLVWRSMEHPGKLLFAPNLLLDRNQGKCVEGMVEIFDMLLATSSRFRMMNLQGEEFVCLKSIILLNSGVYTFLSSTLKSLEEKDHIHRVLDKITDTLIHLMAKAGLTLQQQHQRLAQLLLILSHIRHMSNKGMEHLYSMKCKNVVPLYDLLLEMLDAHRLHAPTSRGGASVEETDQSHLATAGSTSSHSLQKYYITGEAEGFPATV
Chain of Androgen receptor (Homo sapiens) (P10275 whole entry, looked up): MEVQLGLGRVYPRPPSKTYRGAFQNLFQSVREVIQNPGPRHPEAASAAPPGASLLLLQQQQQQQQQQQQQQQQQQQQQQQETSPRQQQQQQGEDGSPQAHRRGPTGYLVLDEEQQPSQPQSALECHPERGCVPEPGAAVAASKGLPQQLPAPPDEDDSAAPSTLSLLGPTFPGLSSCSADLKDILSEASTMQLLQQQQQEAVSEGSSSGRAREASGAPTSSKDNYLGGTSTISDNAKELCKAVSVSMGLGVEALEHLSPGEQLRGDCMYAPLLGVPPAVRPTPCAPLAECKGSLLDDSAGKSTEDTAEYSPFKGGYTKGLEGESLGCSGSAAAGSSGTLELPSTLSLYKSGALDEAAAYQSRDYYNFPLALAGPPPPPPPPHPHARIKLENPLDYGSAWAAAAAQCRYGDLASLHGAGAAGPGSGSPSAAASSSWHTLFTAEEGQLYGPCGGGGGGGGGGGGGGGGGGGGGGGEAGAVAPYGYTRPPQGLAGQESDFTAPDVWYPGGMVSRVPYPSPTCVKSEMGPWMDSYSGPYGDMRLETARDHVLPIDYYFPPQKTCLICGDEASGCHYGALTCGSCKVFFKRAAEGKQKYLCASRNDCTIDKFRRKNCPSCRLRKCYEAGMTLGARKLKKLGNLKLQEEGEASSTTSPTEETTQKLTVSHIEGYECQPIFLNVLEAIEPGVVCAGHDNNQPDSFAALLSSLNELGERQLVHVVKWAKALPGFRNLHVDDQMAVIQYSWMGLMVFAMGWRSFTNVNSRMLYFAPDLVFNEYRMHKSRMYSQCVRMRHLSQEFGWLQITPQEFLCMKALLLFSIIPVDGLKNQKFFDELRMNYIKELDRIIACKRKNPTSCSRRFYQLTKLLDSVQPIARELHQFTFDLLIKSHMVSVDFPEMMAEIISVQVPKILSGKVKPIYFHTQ

Cc1cc(C(C)(C)C)cc(C)c1CC1=NCCN1
inactive: Potency [1] | Potency [2] | Potency [3] | Potency [4] | Potency [5] | Potency [6] | Potency [7] | Potency [8] | Potency [9] | Potency [10] | Potency [11] | Potency [12] | Potency [13] | Potency [14] | Potency [15] | Potency [16] | Potency [17] | Potency [18] | Potency [19]

O=C(O)c1cccc(C(F)(F)F)c1
inactive: Potency [1] | Potency [2] | Potency [3] | Potency [4] | Potency [5] | Potency [6] | Potency [7] | Potency [8] | Potency [9] | Potency [10] | Potency [11] | Potency [12] | Potency [14] | Potency [15] | Potency [16] | Potency [17] | Potency [18] | Potency [19]

c1ccc(SSc2ccccc2)cc1
inactive: Potency [1] | Potency [2] | Potency [3] | Potency [4] | Potency [5] | Potency [6] | Potency [7] | Potency [8] | Potency [9] | Potency [10] | Potency [11] | Potency [12] | Potency [14] | Potency [15] | Potency [16] | Potency [18]

CCC(=O)OC(=O)CC
inactive: Potency [1] | Potency [2] | Potency [3] | Potency [4] | Potency [5] | Potency [6] | Potency [7] | Potency [8] | Potency [9] | Potency [10] | Potency [11] | Potency [12] | Potency [14] | Potency [15] | Potency [16] | Potency [18] | Potency [19]

ClCCl
inactive: Potency [1] | Potency [2] | Potency [3] | Potency [4] | Potency [5] | Potency [6] | Potency [7] | Potency [8] | Potency [9] | Potency [10] | Potency [11] | Potency [20] | Potency [12] | Potency [15] | Potency [16] | Potency [17] | Potency [18] | Potency [19]

C[C@H]1NCc2cc(-c3ccc4c(=O)c(C(=O)O)cn(C5CC5)c4c3OC(F)F)ccc21
inactive: cytotoxicity [1] -0.836% [at 15.8 µM] | cytotoxicity increase [2] -4.67% [at 15.8 µM] | cytotoxicity increase [3] -4.13% [at 15.8 µM] | activity change, negative = cytotoxic [4] -14.5% [at 15.8 µM] | activity change, negative = cytotoxicity [5] -3.25% [at 15.8 µM] | activity change, negative = cytotoxicity [6] -3.93% [at 15.8 µM] | activity change [7] -0.109% [at 15.8 µM, active compounds read high] | activity change, negative = cytotoxicity [8] -7.36% [at 15.8 µM] | cytotoxicity increase [9] 1.89% [at 15.8 µM] | activity change, negative = cytotoxicity [10] -0.503% [at 19 µM] | viability change, negative = cytotoxic [11] -0.218% [at 19 µM] | activity change, negative = inhibition [12] -8.57% [at 19 µM] | Potency [13] | activity change, negative = inhibition [14] -0.849% [at 19 µM] | activity change, negative = cytotoxicity [15] 0.0413% [at 19 µM] | viability change, negative = cytotoxic [16] 2.18% [at 19 µM] | viability change, negative = cytotoxic [17] -2.69% [at 19 µM] | activity change [18] -0.818% [at 18.9 µM, active compounds read high] | activity change, negative = inhibition [19] 4.27% [at 19 µM]

Cc1ccc(C(C)C)cc2c(C)ccc1-2
inactive: Potency [1] | Potency [2] | Potency [3] | Potency [4] | Potency [5] | Potency [6] | Potency [7] | Potency [8] | Potency [9] | Potency [10] | Potency [11] | Potency [12] | Potency [13] | Potency [14] | Potency [15] | Potency [16] | Potency [17] | Potency [18] | Potency [19]

Nc1nc2c(ncn2COCCO)c(=O)[nH]1
inactive: Potency [1] | Potency [2] | Potency [3] | Potency [4] | Potency [5] | Potency [6] | Potency [7] | Potency [8] | Potency [9] | Potency [10] | Potency [11] | Potency [12] | Potency [13] | Potency [14] | Potency [15] | Potency [17] | Potency [18] | Potency [19]

C#Cc1ccc(-c2ccccc2F)cc1
inactive: Potency [1] | Potency [2] | Potency [3] | Potency [4] | Potency [5] | Potency [6] | Potency [7] | Potency [8] | Potency [9] | Potency [10] | Potency [11] | Potency [12] | Potency [14] | Potency [15] | Potency [16] | Potency [17] | Potency [18] | Potency [19]

CC(CO)Oc1ccccc1 (stereo not drawn)
inactive: Potency [1] | Potency [2] | Potency [3] | Potency [4] | Potency [5] | Potency [6] | Potency [7] | Potency [8] | Potency [9] | Potency [10] | Potency [11] | Potency [20] | Potency [12] | Potency [15] | Potency [17] | Potency [18] | Potency [19]

CC1=CCC(=C(C)C)CC1
inactive: Potency [1] | Potency [2] | Potency [3] | Potency [4] | Potency [5] | Potency [6] | Potency [7] | Potency [8] | Potency [9] | Potency [10] | Potency [11] | Potency [12] | Potency [14] | Potency [15] | Potency [16] | Potency [17] | Potency [18] | Potency [19]

O=C(O)c1cc(=O)c2ccccc2o1
inactive: Potency [1] | Potency [2] | Potency [3] | Potency [4] | Potency [5] | Potency [6] | Potency [7] | Potency [8] | Potency [9] | Potency [10] | Potency [11] | Potency [12] | Potency [13] | Potency [14] | Potency [15] | Potency [16] | Potency [17] | Potency [18] | Potency [19]

Cc1c(F)c(N2CCNC(C)C2)cc2c1c(=O)c(C(=O)O)cn2C1CC1 (stereo not drawn)
inactive: Potency [1] | Potency [2] | Potency [3] | Potency [4] | Potency [5] | Potency [6] | Potency [7] | Potency [8] | Potency [9] | Potency [10] | Potency [11] | Potency [12] | Potency [13] | Potency [14] | Potency [15] | Potency [18] | Potency [19]
